Source: PubChem BioAssay (NCI)
About 83,000 compounds went through this panel and 20% of them were active in at least one assay; those are over-represented in the sample as a whole.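 48-hour exposure, single concentration, 96-well plates; percent growth endpoint where 0 means no net growth. Active: below 10.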 Activity calls are given as the source filed them.

system: SW-620 colon; assay: NCI-60 one-dose screen, 48 h (100 = growth as untreated, 0 = no growth, -100 = all killed); conditions: 10 µM unless noted

SMILES | growth
CC(=O)Oc1c2c(nc3c1c1ccccc1n3Cc1ccccc1)-c1ccccc1C2 | 98.8% (inactive)
C/C(=C\c1cnc(C)s1)[C@@H]1C[C@@H]2O[C@@H]2CCC[C@H](C)[C@H](O)[C@@H](C)C(=O)C(C)(C)[C@@H](O)CC(=O)O1 | 34.8% (inactive)
OCCNc1nc(NCCO)nc(Nc2ccc(C3=NN(c4cc(Cl)cc(Cl)c4)C(c4ccc(C(F)(F)F)cc4)C3)cc2)n1 (configuration not stated) | 60.1% (inactive)
CCOCCc1c(O)nc(SC)[nH]c1=O | 90.9% (inactive)
CN(C)[C@@H]1C(=O)C(C(N)=O)=C(O)[C@@]2(O)C(=O)C3=C(O)c4c(O)cc(CN5CCc6ccccc6C5)c(Cl)c4C[C@H]3C[C@@H]12 | -72.4% (active)
CCCCn1c(=O)c(/C=C/C(=O)/C=C/c2cc3ccccc3n(CCCC)c2=O)cc2ccccc21 | -2.85% (active)
CCOC(=O)c1c(C)nc2c(c1N)CC(=O)N2CCc1ccccc1 | -67.5% (active)
C#CCOC(=O)[C@]1(C)CCC[C@]2(C)[C@H]3C[C@H]4C(C(C)C)=C[C@]3(CC[C@H]21)[C@@H]1C(=O)CCC(=O)[C@@H]14 | 86.9% (inactive)
C/C(=N/Nc1nc2ccccc2n1C)c1ccccn1 | 23.6% (inactive)
C#C[C@@]1(O)[C@@H](CO)O[C@@H](n2cc(-c3ccco3)c3c(N)ncnc32)[C@@H]1O | 63.5% (inactive)
CC(=O)c1ccc(NC(=O)CSc2nnc(-c3cc(-c4ccc(Cl)cc4)nc4ccccc34)o2)cc1 | 75.6% (inactive)
N#Cc1ccc(Oc2ccc3ccc(=O)oc3c2)cc1 | 96.5% (inactive)
C=C(C)[C@@H]1CC[C@]2(C(=O)O)CC[C@]3(C)[C@H](CC[C@@H]4[C@@]5(C)C[C@@H](CC#Cc6ccc(Cl)cc6)C(=O)C(C)(C)[C@@H]5CC[C@]43C)[C@@H]12 | 41.3% (inactive)
CN1CCN(S(=O)(=O)O[C@@H]2C(=O)N(c3cc4c5ccccc5ccc4c4ccccc34)[C@H]2c2ccc(F)cn2)CC1 | 98.2% (inactive)
Cc1cc(C)c2nc(Nc3nc(C)c(C)c(=O)[nH]3)nc(C)c2c1 | 9.96% (active)
COC(=O)c1nc(-c2ccccc2)oc1S(=O)(=O)n1nc(C)cc1N | 6.13% (active)

SMILES | growth
COc1ccc2cc(/C=C3\N=C(c4cc(OC)c(OC)c(OC)c4)OC3=O)c(OC)nc2c1 | 100% (inactive)
O=C(CSC(=S)N1CCCCC1)Nc1ccccc1 | 102% (inactive)
COc1cc(NC(=O)c2cc(O)c(C/C=C(\C)CCC=C(C)C)c(O)c2)cc2c1O[C@]1(C)CC[C@@H](O)C(C)(C)[C@H]1C2 | 9.02% (active)
CCN1CCC[C@H]1c1cc(O)c2c(c1OC)C[C@H]1C[C@H]3[C@H](N)C(=O)C(C(N)=O)=C(O)[C@@]3(O)C(=O)C1=C2O | 1.96% (active)
O=c1c2ccccc2oc2ccc(OCCCCCCN3CCCCCC3)cc12 | 23.5% (inactive)
NCCN1CCNCC1 | 103% (inactive)
C=C(C)[C@@H]1CC[C@]2(C(=O)OCCOCCOCC[P+](c3ccccc3)(c3ccccc3)c3ccccc3)CC[C@]3(C)[C@H](CC[C@@H]4[C@@]5(C)CC[C@H](C)C(C)(C)[C@@H]5CC[C@]43C)[C@@H]12 | -83.5% (active)
O=C1CCC23OC(C(O)c4ccccc4N12)C1C(Br)=NOC13 (configuration not stated) | 107% (inactive)
CCOC(=O)c1c(C)nc2c(c1N)/C(=C/c1ccccn1)C(=O)N2Cc1ccccc1 | 1.97% (active)
C[C@H]1[C@H](C)CC[C@]2(C(=O)OCCCC[P+](c3ccccc3)(c3ccccc3)c3ccccc3)CC[C@]3(C)C(=CC[C@@H]4[C@@]5(C)CC[C@H](OC(=O)C(Cl)Cl)C(C)(C)[C@@H]5CC[C@]43C)[C@H]12 | -71.3% (active)
C=C1C(=O)O[C@H]2[C@H]1CC/C(COC(=O)n1ccnc1)=C\CC[C@@]1(C)O[C@@H]21 | 71.2% (inactive)
CCOCc1cc(C(C)(C)C)ccc1O | 93.4% (inactive)
COC(=O)c1ccc2c(c1)NC(=O)[C@@H]1CCCN21 | 96.8% (inactive)
O=C(Nc1cccc(-c2cccc(F)c2)c1)C1CCN(Cc2cccc3cccnc23)CC1 | 43.3% (inactive)
CCCCn1c(=O)c(/C=C/C(=O)/C=C/c2ccc(O)c(OC)c2)cc2ccc(Cl)cc21 | 16.1% (inactive)
N#Cc1ccc(C2C3=C(CCCC3=O)OC3=C2C(=O)c2ccccc2C3=O)cc1 (configuration not stated) | 49.3% (inactive)
